Compounds with a hit are over-represented: about 4.1% of the library has one in this group of screens.
UHRF1 binding – human UHRF1 methylated DNA binding inhibitors. Q96T88. UHRF1 binding to methylated oligo, TR-FRET. AID 687016. inhibition, % at 4.4 µM. 370,000 compounds, 0.75% hits; in the data active = inhibition above about 21%;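 also: UHRF1 SRA domain binding a hemimethylated CpG hairpin DNA probe; 0% = median of test compound wells and 100% = reference inhibitor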
Target sequence (Q96T88 whole entry, looked up, the tested form may be a part): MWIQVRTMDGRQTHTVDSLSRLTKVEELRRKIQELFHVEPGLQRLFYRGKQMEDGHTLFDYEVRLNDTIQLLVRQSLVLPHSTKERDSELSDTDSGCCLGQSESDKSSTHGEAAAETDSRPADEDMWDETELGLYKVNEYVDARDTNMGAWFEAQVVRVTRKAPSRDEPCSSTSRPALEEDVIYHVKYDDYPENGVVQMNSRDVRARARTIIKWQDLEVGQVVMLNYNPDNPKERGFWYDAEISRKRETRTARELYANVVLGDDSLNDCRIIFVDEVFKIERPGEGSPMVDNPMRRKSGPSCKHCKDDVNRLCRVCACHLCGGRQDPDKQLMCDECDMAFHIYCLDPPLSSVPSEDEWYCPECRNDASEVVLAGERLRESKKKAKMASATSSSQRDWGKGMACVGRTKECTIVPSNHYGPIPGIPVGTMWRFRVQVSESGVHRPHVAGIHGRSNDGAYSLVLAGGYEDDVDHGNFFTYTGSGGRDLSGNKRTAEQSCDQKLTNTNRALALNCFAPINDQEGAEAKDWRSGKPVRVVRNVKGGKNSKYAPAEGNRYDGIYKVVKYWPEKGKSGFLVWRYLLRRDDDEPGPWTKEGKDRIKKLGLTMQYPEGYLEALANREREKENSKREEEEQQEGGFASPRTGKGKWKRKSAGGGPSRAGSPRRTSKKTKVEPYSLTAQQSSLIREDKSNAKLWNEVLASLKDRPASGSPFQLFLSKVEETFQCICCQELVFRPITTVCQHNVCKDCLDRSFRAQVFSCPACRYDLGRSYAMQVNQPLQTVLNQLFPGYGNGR
PRMT1 FP inh – PRMT1 (human) inhibition, primary screen | inhibition, % at 2.79 µM | 370,000 compounds, 1.3% hits | recombinant PRMT1, activity-based probe fluorescence polarization | AID 652257;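 active = inhibition above about 21% made by adding two undisclosed values, limit read from the data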
MBD2 inh – inhibitors of human MBD2 binding to methylated oligonucleotide; Q9UBB5; 370,000 compounds, 0.31% hits; inhibition, % at 4.4 µM; TR-FRET; AID 686964; in the data active = inhibition above about 13%
LEDGF integ inh – blocks HIV-1 LEDGF/p75-dependent DNA integration; TR-FRET IN-LEDGF/p75 DNA integration, Eu/Cy5; inhibition, % at 3.7 µM; 370,000 compounds, 0.64% hits;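 active = inhibition above the screen-wide mean plus 3 SD, cut at about 13% in these data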;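 also: signal is the Cy5 over europium emission ratio at 671 and 618 nm; 0% = plate median of compound wells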
ABHD5 PLIN5 PPI – blocks binding of human ABHD5 to perilipin-5. Q00G26+Q8WTS1. Split G. princeps luciferase complementation, luminescence, 4 h. inhibition, % at 4 µM. 360,000 compounds, 0.78% hits. AID 602281;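 active = inhibition above the mean inhibition across every tested compound plus 3 SD, cut at about 22% in these data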;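 also: 0% = DMSO only wells and the 100% control is not disclosed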
rCAG binder – molecules binding r(CAG) RNA repeats | r(CAG) RNA repeat, TO-PRO-1 dye displacement fluorescence | inhibition, % at 3 µM | 370,000 compounds, 1.3% hits | AID 651821;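 active = inhibition above the plate cutoff, the mean of all test compounds on that plate plus 3 SD, cut at about 35% in these data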;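 also: 0% = DMSO alone and 100% = 100 µM mitoxantrone as full dye displacement; higher means more dye released from RNA so lower well fluorescence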
* = called active by the depositor; nt = no result shown.

SMILES	UHRF1 binding	PRMT1 FP inh	MBD2 inh	LEDGF integ inh	ABHD5 PLIN5 PPI	rCAG binder
O=C(Cn1c(=O)n(Cc2ccco2)c(=O)c2c3c(sc21)CCCCC3)c1ccccc1	nt	nt	nt	nt	51*	nt
Cc1cc(C(=O)COC(=O)c2cccc(O)c2)c(C)n1C1CC1	27*	-4	1	4	5	0
CCCCNc1ccc(C(F)(F)F)cc1S(=O)(=O)NCCc1ccc(F)cc1	23*	-4	12	6	-12	3
O=C(C[n+]1ccc(C(=O)N/N=C/c2ccc(OCc3ccccc3)cc2)cc1)c1ccccc1	-5	5	-1	1	26*	11
CCOC(=O)C1=C(C(=O)OCC)C2N(Cc3ccc(Br)cc3)c3ccccc3[C@@]23C[C@@H](C(=O)OC)N(S(=O)(=O)c2ccc(F)cc2)C3=N1 (some centres not stated)	0	2	-3	1	nt	9
COc1ccc(C)cc1S(=O)(=O)N(CC(=O)Nc1cccc([N+](=O)[O-])c1)c1ccccc1	31*	11	4	-5	-11	22
CCOC(=O)c1cnc[nH]c1=O	2	3	-1	-7	22*	1
O=C1CC2(CCN(C(=O)c3ccc(F)cc3)CC2)Oc2ccccc21	2	-1	-3	40*	2	-8
CCOc1ccc(C(=O)CCC(=O)N(CC)CC(=O)NCc2cccs2)cc1	-1	13	1	-4	-6	2
Cc1ccc(-c2c(C#N)c(N)nc3c2CCCC3)o1	1	-3	2	6	7	-3
CCOC(=O)C1=CCN(S(=O)(=O)c2cccc(Cl)c2)C1c1ccc(Cl)cc1 (configuration not stated)	0	4	-2	3	nt	4
CCOC(=O)C1=C[C@@H](C)N(S(=O)(=O)c2ccc(C)cc2)[C@H]1c1ccccc1	-2	-4	1	0	-16	2
CCN(C(=O)c1nn(-c2ccc(OC)cc2)c(=O)c2c1c1ccccc1n2C)c1ccc(OC)cc1	22*	0	7	-1	-5	0
CCCc1nc2ccc(C(=O)OC)cn2c1Cc1ccc(C)cc1	22*	-3	10	6	0	5
CC[C@@H](CCC1CCCCC1)CN(c1ccccc1)S(C)(=O)=O	0	0	-6	-2	nt	1
CC[C@H](C(=O)Nc1ccccc1N1CCCC1)c1ccccc1	4	-3	-4	4	nt	2
O=C(OCc1ccccc1)c1ccc(NCc2cc(O)ccc2O)cc1	-4	22*	-5	5	16	12
COc1ccccc1C(=O)Nc1c(C(=O)N(CCN(C)C)Cc2ccco2)oc2ccccc12	0	2	-6	-4	22*	-2
Cc1ccc(OCC(=O)Sc2ccc(C)cc2)cc1	-1	20	-1	-4	-15	-2
Cc1ccc(-c2c[n+](CC(=O)Nc3ccc(C)cc3C)c3n2CCC3)cc1	37*	-4	0	-4	2	6
CC(C)C(=O)Nc1nnc(SCC(=O)NC2CCCC2)s1	93*	0	4	0	-6	2
Cc1cc(-c2nnc(SCC(=O)Nc3nc(-c4ccccc4)cs3)o2)no1	-2	25*	3	5	-5	20
C[C@H](CO)N1C[C@H](C)[C@H](CN(C)Cc2ccncc2)Oc2ncc(C#CC3CC3)cc2C1=O	7	0	3	-2	0	1
COc1ccc(CCN2CCCC(CN(C)Cc3cc(Cl)c(O)c(OC)c3)C2)cc1 (configuration not stated)	54*	2	-1	1	-3	-4
CCOC(=O)C1=C(C)N=c2s/c(=C\c3ccncc3)c(=O)n2C1c1ccc2c(c1)OCO2 (configuration not stated)	0	8	-4	0	-13	17
SMILES	UHRF1 binding	PRMT1 FP inh	MBD2 inh	LEDGF integ inh	ABHD5 PLIN5 PPI	rCAG binder
COc1cc(C)nc(N(C)S(=O)(=O)c2ccccc2Cl)n1	28*	3	9	12	-1	-3
COc1cc(O)ccc1C=O	27*	4	2	-3	-7	-2
CS(=O)(=O)N[C@@H]1C[C@@H]2O[C@@H](CO)CC[C@@H]2O[C@@H]1CCc1ccc(-c2ccccc2F)cc1	4	-2	-2	-3	nt	7
O=C(O)CCCCCN=Cc1c(O)c2ccccc2oc1=O	23*	0	-3	-3	5	1
CCSc1nnc(NC(=O)c2ccccc2C)s1	24*	1	0	1	-4	0
NC(=O)c1ncn([C@@H]2O[C@H](C(=O)N[C@H](Cc3ccccc3)C(=O)N3CCN(CC(=O)Nc4ccccn4)CC3)[C@@H](O)[C@H]2O)n1	-1	-2	1	4	nt	0

Assay outcomes from PubChem.
